Assay results: PubChem BioAssay (NCI)
About 83,000 compounds went through this panel and 20% of them were active in at least one assay; those are over-represented in the sample as a whole.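 Single-dose data. Exposure time 48 hours. Values below 10 considered active.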 The source made the active and inactive calls.

Legend:
Experiment in all cases: NCI-60 one-dose screen, 48 h (100 = growth as untreated, 0 = no growth, -100 = all killed)
HT29 colon = conditions: 10 µM unless noted
SNB-75 CNS = conditions: 10 µM unless noted
SNB-19 CNS = conditions: 10 µM unless noted
U251 CNS = conditions: 10 µM unless noted
PC-3 prostate = conditions: 10 µM unless noted
SK-MEL-5 melanoma = conditions: 10 µM unless noted
UACC-62 melanoma = conditions: 10 µM unless noted
LOX IMVI melanoma = conditions: 10 µM unless noted
SK-MEL-28 melanoma = conditions: 10 µM
SK-MEL-2 melanoma = conditions: 10 µM unless noted

Measured: growth

O=c1cc(NC2CCN(CCCc3ccccc3)CC2)c2cc(Cl)ccc2o1
active: HT29 colon -12.9% | SNB-75 CNS -5.24% | U251 CNS -24.7% | PC-3 prostate 0% | SK-MEL-5 melanoma -54.6% | UACC-62 melanoma 9.81% | LOX IMVI melanoma -1.07% | SK-MEL-28 melanoma 8.62% | SK-MEL-2 melanoma -44%
inactive: SNB-19 CNS 25.6%

C#CCn1cc(C=C2C(=O)N(C)C(=O)N(C)C2=O)c2cc(Cl)ccc21
inactive: HT29 colon 118% | SNB-75 CNS 91.6% | SNB-19 CNS 105% | U251 CNS 113% | PC-3 prostate 103% | SK-MEL-5 melanoma 99.5% | UACC-62 melanoma 94% | LOX IMVI melanoma 96.8% | SK-MEL-28 melanoma 113% | SK-MEL-2 melanoma 95.5%

CNCCNc1nc2ccccc2c2c(=O)c3cc(OC)ccc3sc12
active: HT29 colon -33.3% | U251 CNS -19.6% | UACC-62 melanoma 7.43% | LOX IMVI melanoma -87.8%
inactive: SNB-75 CNS 43.1% | SNB-19 CNS 57.6% | PC-3 prostate 14% | SK-MEL-5 melanoma 76.4% | SK-MEL-28 melanoma 74.6% | SK-MEL-2 melanoma 75.2%

COc1c(B(O)O)cccc1-c1nc2ccc3n[nH]c(F)c3c2c2c1CCCC2
active: SNB-75 CNS -10.9%
inactive: HT29 colon 105% | SNB-19 CNS 78.8% | U251 CNS 71.4% | PC-3 prostate 74% | SK-MEL-5 melanoma 88.7% | UACC-62 melanoma 77.7% | LOX IMVI melanoma 54.7% | SK-MEL-28 melanoma 116% | SK-MEL-2 melanoma 110%

COc1ccccc1C1=C(Br)C(=O)c2nc(C)ccc2C1=O
inactive: HT29 colon 101% | SNB-75 CNS 94.4% | SNB-19 CNS 101% | U251 CNS 102% | PC-3 prostate 101% | SK-MEL-5 melanoma 100% | UACC-62 melanoma 88.9% | LOX IMVI melanoma 97.1% | SK-MEL-28 melanoma 104% | SK-MEL-2 melanoma 97.2%

O=C1/C(=C\c2ccc[nH]2)c2ccccc2N1c1ccccc1
inactive: HT29 colon 105% | SNB-75 CNS 84.7% | SNB-19 CNS 92.2% | U251 CNS 99.3% | PC-3 prostate 90.9% | SK-MEL-5 melanoma 90.5% | UACC-62 melanoma 77% | LOX IMVI melanoma 96.4% | SK-MEL-28 melanoma 96.7% | SK-MEL-2 melanoma 106%

Oc1ccc(-c2nc(-c3ccc4oc5ccc(-c6[nH]c(-c7ccc(O)cc7)nc6-c6ccccc6)cc5c4c3)c(-c3ccccc3)[nH]2)cc1
inactive: HT29 colon 34.6% | SNB-75 CNS 39.2% | SNB-19 CNS 63.5% | U251 CNS 58.2% | PC-3 prostate 52.1% | SK-MEL-5 melanoma 70.8% | UACC-62 melanoma 49.9% | LOX IMVI melanoma 67.5% | SK-MEL-28 melanoma 77.8% | SK-MEL-2 melanoma 93.7%

COC(=O)/C(CCC=C(C)C)=C1\[C@@H](OC(C)=O)C[C@@]2(C)[C@H]1CC(=O)[C@H]1[C@@]3(C)CC[C@H](NCc4ccccc4)[C@@H](C)[C@@H]3CC[C@@]12C
inactive: HT29 colon 37.8% | SNB-75 CNS 83.2% | SNB-19 CNS 95.7% | U251 CNS 74% | PC-3 prostate 70.4% | SK-MEL-5 melanoma 89.6% | UACC-62 melanoma 86.7% | LOX IMVI melanoma 81.8% | SK-MEL-28 melanoma 96.7% | SK-MEL-2 melanoma 106%

O=C(c1ccccc1)N(C(=S)NCCc1ccc(Cl)cc1)c1ccc(Cl)cc1
inactive: HT29 colon 37.6% | SNB-75 CNS 74.8% | SNB-19 CNS 59.3% | U251 CNS 47.8% | PC-3 prostate 66.2% | SK-MEL-5 melanoma 67.2% | UACC-62 melanoma 76.8% | SK-MEL-28 melanoma 42.8% | SK-MEL-2 melanoma 40.7%
active: LOX IMVI melanoma -16.6%

CCCCNc1nc(NC(C)(C)C)nc(NC(C)(C)C)n1
inactive: HT29 colon 15.2% | SNB-75 CNS 59.8% | SNB-19 CNS 63.7% | U251 CNS 38% | PC-3 prostate 58.6% | SK-MEL-5 melanoma 50.7% | UACC-62 melanoma 55.3% | LOX IMVI melanoma 56.8% | SK-MEL-28 melanoma 61.4% | SK-MEL-2 melanoma 64.1%

O=S1(=O)CCN(Cc2ccccc2)CC1
inactive: HT29 colon 103% | SNB-75 CNS 111% | SNB-19 CNS 92% | U251 CNS 104% | PC-3 prostate 101% | SK-MEL-5 melanoma 96.5% | UACC-62 melanoma 106% | LOX IMVI melanoma 98.3% | SK-MEL-28 melanoma 102% | SK-MEL-2 melanoma 119%

O=C(CSc1ccc2nnc(-c3cccc(F)c3)n2n1)Nc1ccc2c(c1)OCO2
active: SNB-75 CNS -22.3%
inactive: HT29 colon 99.6% | SNB-19 CNS 100% | U251 CNS 70.3% | PC-3 prostate 40.1% | SK-MEL-5 melanoma 86.1% | UACC-62 melanoma 83.2% | LOX IMVI melanoma 61.1% | SK-MEL-28 melanoma 79.7% | SK-MEL-2 melanoma 92.6%

O=C1NC(=O)C(=Cc2cn(Cc3cn(Cc4ccc(Cl)cc4Cl)nn3)c3ccccc23)C(=O)N1
inactive: HT29 colon 111% | SNB-75 CNS 75.4% | SNB-19 CNS 88.5% | U251 CNS 91% | PC-3 prostate 89.6% | SK-MEL-5 melanoma 69.5% | UACC-62 melanoma 67.6% | LOX IMVI melanoma 80.1% | SK-MEL-28 melanoma 107% | SK-MEL-2 melanoma 79.3%

O=S(=O)(c1ccccc1)n1cc2c(c1-c1ccccc1)CCc1sc(Nc3ccccc3)nc1-2
inactive: HT29 colon 93% | SNB-75 CNS 93% | SNB-19 CNS 95.2% | U251 CNS 78.5% | PC-3 prostate 69.8% | SK-MEL-5 melanoma 88.3% | UACC-62 melanoma 78.4% | LOX IMVI melanoma 77.8% | SK-MEL-28 melanoma 106% | SK-MEL-2 melanoma 93.4%

COc1ccc(/C=C2\N=C(c3ccccc3)N(c3ccc(-c4nc5ccc(C)cc5s4)cc3)C2=O)cc1
inactive: HT29 colon 88.9% | SNB-75 CNS 69.9% | SNB-19 CNS 84.3% | U251 CNS 81.2% | PC-3 prostate 63.1% | SK-MEL-5 melanoma 85.3% | UACC-62 melanoma 73.2% | LOX IMVI melanoma 98.2% | SK-MEL-28 melanoma 114% | SK-MEL-2 melanoma 85.2%

COC(=O)/C(=C\c1c(C)[nH]c2ccccc12)S(=O)(=O)c1ccccc1
active: HT29 colon 9.54% | SNB-75 CNS -8.87% | PC-3 prostate -1.81%
inactive: SNB-19 CNS 19.1% | U251 CNS 25.7% | SK-MEL-5 melanoma 34.1% | UACC-62 melanoma 53.8% | LOX IMVI melanoma 15.6% | SK-MEL-28 melanoma 16.6% | SK-MEL-2 melanoma 23.9%

Cn1c(/C=C(\C#N)c2cccc(C(F)(F)F)c2)nc2c(N3CCOCC3)nc(Cl)nc21
inactive: SNB-19 CNS 56.3%
active: HT29 colon -41.5% | SNB-75 CNS -22.7% | U251 CNS 2.31% | PC-3 prostate -42.6% | SK-MEL-5 melanoma 9.34% | UACC-62 melanoma -81.1% | LOX IMVI melanoma -87.9% | SK-MEL-28 melanoma -87.2% | SK-MEL-2 melanoma -21.2%

O=C(O)CCC(=O)c1ccc(C2CCCCCC2)cc1
inactive: HT29 colon 91.6% | SNB-75 CNS 96.5% | SNB-19 CNS 93.2% | U251 CNS 96% | PC-3 prostate 99.2% | SK-MEL-5 melanoma 105% | UACC-62 melanoma 106% | LOX IMVI melanoma 99% | SK-MEL-28 melanoma 113% | SK-MEL-2 melanoma 105%

O=C1C(Cl)=C(NCc2ccco2)C(=O)c2ccccc21
active: SK-MEL-5 melanoma -75.6%
inactive: HT29 colon 67.9% | SNB-75 CNS 87.1% | SNB-19 CNS 98.8% | U251 CNS 70.2% | PC-3 prostate 82.7% | UACC-62 melanoma 76% | LOX IMVI melanoma 16.2% | SK-MEL-28 melanoma 106% | SK-MEL-2 melanoma 93.4%

CCCCCCc1cc2cc(-c3csc(/C=C/c4ccccc4)n3)c(=O)oc2cc1O
inactive: SNB-19 CNS 55.3% | PC-3 prostate 25.1%
active: HT29 colon -37.8% | SNB-75 CNS 3.13% | U251 CNS 0.326% | SK-MEL-5 melanoma -93.6% | UACC-62 melanoma -68.3% | LOX IMVI melanoma -47.1% | SK-MEL-28 melanoma -96.1% | SK-MEL-2 melanoma -71.5%

O=C(Nc1ccc(N2CCNCC2)cn1)c1[nH]ncc1Nc1ncnc2sccc12
inactive: SNB-75 CNS 59.5% | SNB-19 CNS 48.7% | PC-3 prostate 23.7% | SK-MEL-5 melanoma 58.2% | UACC-62 melanoma 74.7% | SK-MEL-2 melanoma 85.7%
active: HT29 colon 2.95% | U251 CNS -51.1% | LOX IMVI melanoma -75.1% | SK-MEL-28 melanoma -81.4%

FC(F)(F)c1cccc(Nc2nc3ccccc3nc2Nc2cccc(C(F)(F)F)c2)c1
inactive: PC-3 prostate 15.4%
active: HT29 colon -53.7% | SNB-75 CNS -92.3% | SNB-19 CNS 7.81% | U251 CNS -34% | SK-MEL-5 melanoma -95.6% | UACC-62 melanoma -62.6% | LOX IMVI melanoma -79.4% | SK-MEL-28 melanoma -85.5% | SK-MEL-2 melanoma -62.5%

CCOc1cc(Cl)c(C(C)NC(=O)c2cccc(OC)c2)cc1OCC (stereo not given)
active: HT29 colon -39.4% | SNB-75 CNS 7.33% | PC-3 prostate 6.15% | SK-MEL-5 melanoma -96.8% | UACC-62 melanoma -76% | LOX IMVI melanoma -68.9% | SK-MEL-28 melanoma -44.6%
inactive: SNB-19 CNS 84.2% | U251 CNS 22.5% | SK-MEL-2 melanoma 34.9%

S=C1CCCC(=S)N1
inactive: HT29 colon 103% | SNB-75 CNS 99% | SNB-19 CNS 103% | U251 CNS 101% | PC-3 prostate 103% | SK-MEL-5 melanoma 107% | UACC-62 melanoma 96% | LOX IMVI melanoma 96.8% | SK-MEL-28 melanoma 106% | SK-MEL-2 melanoma 102%

CC(=O)O[C@@H]1/C=C/C(=O)N[C@@H](C)CCC/C=C/[C@@H]2CCC[C@H]21
inactive: HT29 colon 110% | SNB-75 CNS 95% | SNB-19 CNS 96.9% | U251 CNS 109% | PC-3 prostate 90.2% | SK-MEL-5 melanoma 101% | UACC-62 melanoma 92.1% | LOX IMVI melanoma 105% | SK-MEL-28 melanoma 129% | SK-MEL-2 melanoma 119%

COc1cc(NC(=O)CCSc2nc3ccccc3c(=O)n2CCc2ccccn2)cc(OC)c1OC
active: SNB-75 CNS 8.5%
inactive: HT29 colon 102% | SNB-19 CNS 98.6% | U251 CNS 85.1% | PC-3 prostate 81.6% | SK-MEL-5 melanoma 87.8% | UACC-62 melanoma 84% | LOX IMVI melanoma 94.8% | SK-MEL-28 melanoma 83.3% | SK-MEL-2 melanoma 92.4%

Cc1ccc(CN2CCC(C(=O)Nc3ccc(-c4cc5ccccc5[nH]4)cc3)CC2)o1
inactive: HT29 colon 57.1% | SNB-75 CNS 100% | SNB-19 CNS 80% | U251 CNS 39.8% | SK-MEL-5 melanoma 50.4% | UACC-62 melanoma 72.1% | LOX IMVI melanoma 42.2% | SK-MEL-28 melanoma 85.1% | SK-MEL-2 melanoma 88.4%
active: PC-3 prostate 2.12%
